FBW7 activator = human FBW7 E3 ligase activation, primary screen; Q969H0; AlphaScreen FBW7–phospho-cyclin E peptide binding, activator screen; normalized activity (activation), % at 26.1 µM; 650,000 tested, 0.13% active; AID 1259310; in the data active means normalized activity above about 1.9%;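 further: purified mutant Fbw7 with reduced substrate affinity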
GPR151 activ = activators of human GPR151 | PathHunter beta-arrestin GPR151 cells, luminescence | activation, % at 11.2 µM | 650,000 tested, 1% active | AID 1508602 | Q8TDV0; in the data active means activation above about 4.9%
MITF primary = human MITF inhibition, primary screen. O75030. AlphaScreen MITF homodimerization, bead proximity signal. inhibition, % at 2.6 µM. 650,000 tested, 0.91% active; in the data active means inhibition above about 50%
TEAD-YAP block = TEAD-YAP interaction inhibition; HEK-TIYL cells, TEAD-Gal4/YAP UAS-luciferase luminescence; inhibition, % at 9.12 µM; 640,000 tested, 1.4% active; AID 1259422; in the data active means inhibition above about 32%
GPR151 conf act = confirmation of human GPR151 activators. shares compounds with GPR151 activ. GPR151 PathHunter beta-arrestin cells, luminescence, 90 min; % of EA-reagent control over plate median. activation, % at 11.2 µM. 6,700 tested, under 10 active. AID 1508609;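 active means mean percent activation across replicates above the confirmation screen cutoff of 4.91%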
GPR119 ag = activates human GPR119 in a GPR151 counter-screen | shares compounds with GPR151 activ | GPR119 PathHunter beta-arrestin cells, luminescence, 90 min; 0 = compound-well median, 100 = enzyme-acceptor control | activation, % at 11.2 µM | 6,700 tested, 0.3% active | AID 1508611;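 active means mean percent activation in the counterscreen above 29.09%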;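 further: counterscreen on off-target GPR119 to flag nonselective hits from the GPR151 activator screen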
Target sequence (Q8TDV5 whole entry, looked up): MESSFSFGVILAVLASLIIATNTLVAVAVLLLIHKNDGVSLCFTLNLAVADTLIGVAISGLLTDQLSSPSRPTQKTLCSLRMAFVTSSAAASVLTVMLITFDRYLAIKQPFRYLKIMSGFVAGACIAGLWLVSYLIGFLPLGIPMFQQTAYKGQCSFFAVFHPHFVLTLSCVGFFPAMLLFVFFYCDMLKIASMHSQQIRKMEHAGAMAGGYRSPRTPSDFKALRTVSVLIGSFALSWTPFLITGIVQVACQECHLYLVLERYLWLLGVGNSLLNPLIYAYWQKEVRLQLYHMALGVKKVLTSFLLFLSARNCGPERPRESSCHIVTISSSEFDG
Large screens that a line does not name were inactive (follow-up assays come after a bar, where shown); ! = not active in a repeat. Only some compounds are listed: those with a hit (about 3.4% of all), similar ones and a draw of the others.

COC(=O)[C@H]1CN(C(=O)c2cnn(C(C)C)c2)C[C@@H]1c1ccc(F)cc1	GPR151 activ 5.7 | GPR151 conf act inactive | GPR119 ag inactive
CCc1sc(C(=O)NCc2ccccc2OC)cc1C	GPR151 activ 5.5 | GPR151 conf act inactive | GPR119 ag inactive
CCOCCCNC(=O)c1cnn2c(C)c(Cc3ccccc3Br)c(C)nc12	GPR151 activ 6.0 | GPR151 conf act inactive | GPR119 ag inactive
COc1ccc(NC2=CC(=O)N(Cc3ccco3)C2=O)c(OC)c1	none
CCOc1ccc(C(=O)NC(=S)Nc2ccccc2C(=O)OC)cc1[N+](=O)[O-]	none
CN(CC(=O)c1ccc2cc[nH]c2c1)Cc1ccccc1	GPR151 activ 5.3 | GPR151 conf act inactive | GPR119 ag inactive
CC(=O)NC(=S)NNC(=O)c1ccccc1I	none
COc1cccc(CC2(CO)CCN(C(=O)CN3CCCC(c4ccccc4)C3)CC2)c1 (centres undefined)	GPR151 activ 5.2 | GPR151 conf act inactive | GPR119 ag inactive
CC1=CCC(C(=O)O)C(c2ccc(F)cc2)C1 (centres undefined)	none
COc1ccc(-n2ccnc2CN2CCN(C(C)C)C(CCO)C2)cc1 (centres undefined)	GPR151 activ 5.0 | GPR151 conf act inactive | GPR119 ag inactive
CC(C)NC(=O)c1nn2c(c1Br)NC(c1cccs1)CC2C(F)(F)F (centres undefined)	none
CCCC1C2CC(C)CC=C2C(C#N)=C(N)C1(C#N)C#N (centres undefined)	none
O=C(N1CCCCC1)C12CC3CC(C1)CC(c1ccc([N+](=O)[O-])cc1)(C3)C2	GPR151 activ 6.8 | GPR151 conf act inactive | GPR119 ag inactive
Cc1cccc(N2CCN(C(=O)c3ccc4c(c3)NC(=O)c3ccccc3N4)CC2C)c1 (centres undefined)	none
CCOC(=O)c1sc(-c2ccccc2)cc1NC(=S)NC(=O)CN1C(=O)CCC1=O	GPR151 activ 7.7 | GPR151 conf act inactive | GPR119 ag inactive
Cc1nc2nc(C(=O)O)[nH]n2c(=O)c1Cc1ccccc1	none
CN1CCOc2cc(S(=O)(=O)Nc3ccccc3F)ccc21	GPR151 activ 15.9 | GPR151 conf act inactive | GPR119 ag inactive
Cc1ccc(C2C=C(c3ccc(Br)cc3)Nc3nc4ccccc4n32)cc1 (centres undefined)	GPR151 activ 5.9 | GPR151 conf act inactive | GPR119 ag inactive
CCCN(CCC)c1ncnc2c1cnn2-c1ccc(Cl)cc1	none
CC(=O)Nc1ccc2c(c1)nc(CN1CCN(C(C)=O)CC1)n2C	none
CCOc1ccc(C(=S)N2CCCCC2)cc1	GPR151 activ 6.2 | GPR151 conf act inactive | GPR119 ag inactive
Cc1ccc(-c2nc(-c3cccs3)no2)cc1[N+](=O)[O-]	none
COc1cc(Nc2ccc(NC(=O)Nc3ccccc3)cc2)nc(C)n1	GPR151 activ 7.9 | GPR151 conf act inactive | GPR119 ag inactive
O=C(NCc1ccco1)/C(=C\c1ccc(Br)cc1)NC(=O)c1ccccc1	GPR151 activ 7.0 | GPR151 conf act inactive | GPR119 ag inactive
O=C(/C=C/c1ccc(OCc2ccccc2)cc1)NCc1ccco1	GPR151 activ 8.0 | GPR151 conf act inactive | GPR119 ag inactive
Cc1cc(O)cc(O)c1C(=O)Cc1ccccn1	none
CCn1c(SCC(=O)Nc2ccc(C(N)=O)cc2)nnc1-c1ccco1	GPR151 activ 6.8 | GPR151 conf act inactive | GPR119 ag inactive
NC(=O)CN1C(=O)/C(=C2\SC(=S)N(C3CCCCC3)C2=O)c2ccccc21	none
CCOC(=O)C1(Cc2ccc(Cl)cc2)CCN(CCC(C)O)CC1 (centres undefined)	GPR151 activ 5.0 | GPR151 conf act inactive | GPR119 ag inactive
Cc1cc(C)c(C#N)c(SCC(=O)Nc2ccc(Cl)cc2)n1	none
CCN1/C(=C/c2ccc3ccccc3[n+]2CC)Sc2cc(NC(C)=O)ccc21	none
CCOc1ccc(S(=O)(=O)Nc2ccc3oc(C)c(C(=O)OC)c3c2)cc1	GPR151 activ 8.9, TEAD-YAP block 62.7 | GPR151 conf act inactive | GPR119 ag inactive
CCOC(=O)c1sc(NC(=O)CSc2ncnc3sc(C)c(C)c23)c(C(=O)OCC)c1C	GPR151 activ 6.4 | GPR151 conf act inactive | GPR119 ag inactive
Oc1cccc(C(c2ccc3cccnc3c2O)N2CCCC2)c1 (centres undefined)	none
COc1cccc(/C=N/Nc2ccc([N+](=O)[O-])cc2)c1O	none
COc1ccccc1NC(=O)NCc1nc(N)n(C(=O)Nc2ccccc2OC)n1	GPR151 activ 5.2 | GPR151 conf act inactive | GPR119 ag inactive
CCOc1ccc(NC(=O)c2ccc(S(=O)(=O)c3ccccc3Cl)c([N+](=O)[O-])c2)cc1	none
CCOC(=O)c1sc2ncn(/N=C/N(C)C)c(=O)c2c1C	GPR151 activ 7.1 | GPR151 conf act inactive | GPR119 ag inactive
O=C(CN1CCCCCC1)N/N=C/c1ccccc1F	GPR151 activ 7.2 | GPR151 conf act inactive | GPR119 ag inactive
CCC(=O)Nc1ccccc1N1CCCC1	none
C/C(=N\NC(=O)c1cccc(Cl)c1)c1ccc([N+](=O)[O-])o1	none
COc1ccc(-n2c(=S)[nH]c3cc(C(=O)N4CCc5ccccc5C4)ccc3c2=O)c(OC)c1	none
CCOc1c(C)cc(S(=O)(=O)NCCCCN2CCOC(c3ccccc3)C2)cc1C (centres undefined)	GPR151 activ 11.4 | GPR151 conf act inactive | GPR119 ag inactive
CCOc1cc(NC(=O)C2CCCO2)c(OCC)cc1NC(C)=O (centres undefined)	GPR151 activ 15 | GPR151 conf act inactive | GPR119 ag inactive
O=C1CC(c2cccc3ccccc23)C2=C(CCCC2=O)N1 (centres undefined)	none
Nc1nc(N2CCOCC2)nc2c1ncn2Cc1ccc(C(F)(F)F)cc1	none
O=C1NC2(CCN(C(=O)C3(c4ccc(Cl)cc4)CC3)CC2)Oc2ccccc21	none
CCc1ccc(OCCCC(=O)NCc2ccco2)cc1	GPR151 activ 6.6 | GPR151 conf act inactive | GPR119 ag inactive
C=CCc1ccccc1OCCOCCNCCOC	none
Cc1ccccc1C(=O)NC(=S)Nc1ccc(Cc2ccncc2)cc1	GPR151 activ 19 | GPR151 conf act inactive | GPR119 ag inactive
Cc1cccc(/C=N/Nc2nnc3c(n2)[nH]c2ccccc23)n1	none
CC(C)C(NC(=O)c1ccccc1NC(=O)c1ccccc1)C(=O)N1CCCCC1 (centres undefined)	none
COc1ccc(Cl)cc1N(CC(=O)NCCSc1ccc(C)cc1)S(C)(=O)=O	none
CCCCC(=O)c1ccc(-c2ccccc2)cc1	none
Cc1ccc(NC(=O)CN(C)CC(=O)Nc2ccc(F)c(F)c2F)c(Cl)c1	none

Screens: PubChem BioAssay, The Scripps Research Institute Molecular Screening Center
